Compound activity (PubChem)
KDM5B inh: blocks human KDM5B histone demethylase activity; AID 1347165; 220,000 compounds, 2.6% hits; KDM5B demethylase, FDH-coupled NADH fluorescence (FDH is formaldehyde dehydrogenase); Potency, µM (highest dose often 57.7 µM), most hits filed as inhibitors; Q9UGL1; active means well fitted inhibition curve with a large enough effect; further: 0% is about no effect; nearly all actives have a fitted effect of over 70% in size
Target sequence (Q9UGL1 whole entry, looked up): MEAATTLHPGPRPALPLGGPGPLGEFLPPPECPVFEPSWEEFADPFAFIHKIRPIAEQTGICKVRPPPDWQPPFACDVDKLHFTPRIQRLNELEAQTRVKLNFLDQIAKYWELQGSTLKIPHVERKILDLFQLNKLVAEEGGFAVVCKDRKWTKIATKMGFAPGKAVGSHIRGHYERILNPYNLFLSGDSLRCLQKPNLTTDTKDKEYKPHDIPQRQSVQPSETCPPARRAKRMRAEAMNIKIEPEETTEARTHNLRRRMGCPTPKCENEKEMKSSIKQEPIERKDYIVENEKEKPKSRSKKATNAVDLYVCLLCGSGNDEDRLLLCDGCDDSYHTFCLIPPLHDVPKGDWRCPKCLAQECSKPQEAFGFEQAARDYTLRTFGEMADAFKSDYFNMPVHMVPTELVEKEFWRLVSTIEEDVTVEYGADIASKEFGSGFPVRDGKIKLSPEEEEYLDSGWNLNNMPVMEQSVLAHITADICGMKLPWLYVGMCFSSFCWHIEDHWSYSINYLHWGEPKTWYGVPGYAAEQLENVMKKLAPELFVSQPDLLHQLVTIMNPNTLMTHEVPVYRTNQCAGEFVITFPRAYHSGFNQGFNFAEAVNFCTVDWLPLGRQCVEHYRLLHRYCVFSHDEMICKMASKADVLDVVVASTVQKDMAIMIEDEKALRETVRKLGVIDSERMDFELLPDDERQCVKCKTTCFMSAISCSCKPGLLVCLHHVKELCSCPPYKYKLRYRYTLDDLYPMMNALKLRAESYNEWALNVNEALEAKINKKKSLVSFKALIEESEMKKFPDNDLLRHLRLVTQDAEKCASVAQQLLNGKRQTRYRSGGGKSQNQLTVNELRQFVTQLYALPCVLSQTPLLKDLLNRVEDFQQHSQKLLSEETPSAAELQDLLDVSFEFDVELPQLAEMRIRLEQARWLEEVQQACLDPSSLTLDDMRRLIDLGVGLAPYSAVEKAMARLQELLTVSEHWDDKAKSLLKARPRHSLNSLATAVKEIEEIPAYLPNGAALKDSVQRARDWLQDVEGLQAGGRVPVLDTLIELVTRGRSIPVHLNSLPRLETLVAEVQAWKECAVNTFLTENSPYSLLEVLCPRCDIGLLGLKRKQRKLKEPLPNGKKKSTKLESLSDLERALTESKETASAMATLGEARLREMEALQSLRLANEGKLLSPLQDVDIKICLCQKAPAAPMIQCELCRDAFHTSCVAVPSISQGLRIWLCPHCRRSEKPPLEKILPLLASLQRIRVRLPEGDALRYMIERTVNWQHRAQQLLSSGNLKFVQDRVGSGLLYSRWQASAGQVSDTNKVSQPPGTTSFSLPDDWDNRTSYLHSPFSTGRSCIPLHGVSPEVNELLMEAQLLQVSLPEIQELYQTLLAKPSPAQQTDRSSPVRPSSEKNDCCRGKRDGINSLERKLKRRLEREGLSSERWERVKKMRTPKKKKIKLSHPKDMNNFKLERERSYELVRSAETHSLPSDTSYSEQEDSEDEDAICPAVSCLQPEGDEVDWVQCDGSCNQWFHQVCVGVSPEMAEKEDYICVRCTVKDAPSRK
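Coupled FDH/NAD⁺ fluorescence readout. KDM5BΔAP 200 nM final; compound titration, 10 min RT preincubation; substrate mix 12.5 µM H3K4me3, 25 µM 2-OG, 50 µM Fe(II), 100 µM ascorbate, 0.25 mM NAD⁺, 0.25 U/mL FDH; ΔRFU over 30 min.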
An asterisk follows results filed as active; i = inactive. The full list was thinned out, with hits kept by preference. Potency means the concentration at half of the fitted maximal effect.

SMILES	KDM5B inh
N#C/C(=C\c1ccc(OC(=O)c2ccccc2)cc1)C(=O)Nc1ccccc1	i
COc1ccccc1-c1nc(C(=O)NC(C)C)n2ccncc12	40µM*
CCN1C(=O)C2(CCN(C(=O)NCCC(C)C)CC2)c2ccccc21	i
COc1ccc2cc(C(=O)NCC(=O)Nc3c(C)cc(C)cc3C)c(C)nc2c1	i
COc1ccc(NC(=O)N2CCC(N3CC4CC(C3)[C@H]3CCCC(=O)N3C4)CC2)cc1OC (stereo not given in full)	25µM*
Cc1ccc(CNCc2ccc(-c3ccccc3F)o2)cc1	i
O=C(c1ccccc1)N1CCC(Oc2nccnc2N2CCOCC2)C1 (stereo not given)	i
Cc1nn2c(N3CCC(O)C3)cc(-c3ccccc3)nc2c1C (stereo not given)	28µM*
CN(C)S(=O)(=O)N1CCCC(c2nc(-c3cccnc3)no2)CCNC(=O)CC1 (stereo not given)	i
Cc1cccc(-c2nnc3sc(NC(=O)c4cccc(F)c4)nn23)c1	i
O=C(CC1CCCC1)N1CCCC(Cc2nc(C3CCOCC3)no2)C1 (stereo not given)	i
Cc1ccc(C)c(-c2nn(CC(=O)Nc3cc(F)ccc3F)c(=O)c3c2CCCC3)c1	i
COc1ccc(CN2CCC(N3CCOC3=O)CC2)cc1	i
Cc1cccc(C(=O)Nc2sc3c(c2C(N)=O)CCCCC3)c1	i
CC(=O)c1c(C)[nH]c(C(=O)c2cc3cc(Br)ccc3o2)c1C	i
Cn1c(SCc2ccc(F)cc2)nc(=O)c2c1NC(=O)CC2c1ccc(F)c(Br)c1 (stereo not given)	i
CCNC(=O)[C@@H]1CCCN1C1(C(=O)NC)CCC1	i
CN(CC1CCOCC1)C(=O)NCc1ccccc1	i
CCc1noc(-c2cccn3c(CNC(=O)c4ccc5ccccc5n4)nnc23)n1	20µM*
Cn1c(=O)c(C(=O)Nc2ccc(Cl)c(C(F)(F)F)c2)nc2ccccc21	i
COCC(=O)Nc1ccc(-c2noc([C@@H]3CCCN3Cc3ccc(S(C)(=O)=O)cc3)n2)cn1	i
CN(Cc1ccccc1)Cc1nnc2cc(-c3nc(-c4ccccc4)no3)ccn12	28µM*
CSc1cccc(NC(=O)NC(C)c2ccc(Cl)s2)c1 (stereo not given)	i
O=C(NCc1nnc2n1C(C(=O)O)CC2)c1ccccc1 (stereo not given)	100µM*
CS(=O)(=O)N[C@H]1C[C@H]2C(=O)Nc3cc(Cl)ccc3C(=O)N2C1	i
SMILES	KDM5B inh
COc1ccc(C(C)NC(=O)C2CCN(c3cc(C(F)(F)F)ncn3)CC2)cc1 (stereo not given)	i
CN1CCCN(C[C@@H]2CN(S(C)(=O)=O)C[C@@H]2CO)CC1	i
COc1ccc(C(=O)C(C)Cl)c(OC)c1 (stereo not given)	i
CC(=O)N1CCN(C(=O)c2ccc3c(c2)NC(C)(COc2cccnc2)CO3)CC1 (stereo not given)	i
COc1ccc2nc(NS(=O)(=O)c3ccc(Cl)cc3)c(Nc3ccc4c(c3)OCO4)nc2c1	i
Cn1nc(C2CCCN2)c2c(C(=O)NCc3ccncc3)cc(C3CC3)nc21 (stereo not given)	79µM*
O=[N+]([O-])c1cccc2nc(/C=C/c3ccc(O)cc3)ccc12	i
O=C(COc1ccc(Cl)cc1Br)OCC(=O)c1ccc(-c2ccccc2)cc1	i
O=C(NCc1ccc(N2CCCC2)nc1)c1ccc(O)c(Cl)c1	i
O=C(C1CCOCC1)N1CCc2nc(OCC3CC3)ccc2C1	i
CN(C)c1cccc(-c2cc(C(=O)NCc3cccnc3)c3c(c2)ncn3C)c1	i
Cc1ccc(S(=O)(=O)Cc2nc(-c3ccc(C(=O)N4CCOCC4)cc3)oc2C)cc1	i
COc1cccc(-c2cc3c(=O)n(CCNC(=O)c4ccc(F)cc4)ccn3n2)c1	28µM*
CC(=O)Nc1cccc(-c2cc3c(ccn3C)c(C(=O)NCCc3cnc[nH]3)n2)c1	i
CCn1c(C(=O)NCc2ccc(C)cc2)cc2sc(Cl)cc21	i
Cn1c(=O)[nH]c(=O)c2c1nc(SCCCc1ccccc1)n2Cc1ccccc1	i
COc1ccc(CCNC(=O)c2cc3c(s2)-c2ccccc2OC3)c(OC)c1	i
O=C(NC1CCCN(c2nc3ncccc3o2)C1)c1cccc(Cl)c1 (stereo not given)	i
Cc1nc(CN2CC3(CCN(C)C3)c3cc(C(=O)Nc4ccc(F)cc4)ccc32)cs1 (stereo not given)	25µM*
CCOC(=O)c1cc2c(Cl)cc(Cl)cc2[nH]1	i
COc1ccc(CN2C[C@H]3CN(C(=O)CC(C)(C)C)CCN3C2=O)cc1	i
O=C(O)C[C@@H]1CCN(C(=O)C2CCC2)C[C@@H]1CCN1CCN(c2ccc(F)cc2)CC1	i
Cc1ccc(CNC(C)CN2CCCCC2)cc1 (stereo not given)	i
CCOC(=O)CCNC(=O)N1CCCN(S(C)(=O)=O)C(c2ccccc2)CC(=O)NCC1 (stereo not given)	i
O=S(=O)(c1ccc(Sc2nnnn2C2CC2)nc1)N1CCCC1	i
SMILES	KDM5B inh
COCCNC(=O)c1nc(-c2cccnc2)c2ccccn12	i
O=C1Cc2c(-c3cccc(O)c3)n[nH]c2CN1CC1CC1	i
COc1ccc(-n2c(SC(C(=O)N3CCCC3)c3ccccc3)nnc2-c2ccncc2)cc1 (stereo not given)	i
CCOP(=O)(OCC)c1nc(-c2cccc3ccccc23)oc1NC	i
COc1ccc(C(=O)N2CCC3(CC2)C(=O)Nc2ccccc23)cc1	i
CN1CCC(NC(=O)c2ccc3c(c2)N(S(=O)(=O)c2ccccc2F)CC3)CC1	i
CNC(=O)CNC(=O)c1cc(Br)ccc1Cl	i
Cc1ccccc1-c1ccc2c(n1)CN(CCOc1ccccc1)C(=O)CO2	i
Cc1cccc(-c2nc3cnccn3c2NCCC(=O)N(C)C)c1	32µM*
COCCCNc1ncnc2c1CN(C1CCCC1)C(=O)CN2C	i
COc1ccccc1C1=NS(=O)(=O)N(C)C(C(=O)Nc2cc(OC)c(OC)c(OC)c2)=C1	i
Cc1ccccc1-c1ccnc(-c2nnc(C)n2Cc2ccccc2)c1	i
c1ccc(-c2cnc(Nc3cncnc3)c3c2CCO3)cc1	i
COc1ccc(C(=O)N2CCC3(CC2)NCCc2c3[nH]c3ccccc23)cc1	i
O=C(NCCN1CCCCCC1)C1CCCC1	i
CC(=O)Nc1cccc(NC(=O)c2cccc3c(=O)c(C)c(-c4ccccc4)oc23)c1	i
COc1cc2cc(C(=O)N[C@@H](C)C(=O)Nc3ncc(C)s3)n(C)c2c(OC)c1OC	i
O=C(NCc1cccnc1)c1nc(-c2ccc(Cl)cc2Cl)c2ccccn12	79µM*
CC(C)OCCCNC(=O)c1ccc(Cn2c(=O)c3cccn3c3cccnc32)cc1	i
CNC(=O)c1ccc(OCc2nnc(C(C)(C)C)o2)cc1	i
CC(O)CSc1nc2c(c(=O)n(C)c(=O)n2C)n1Cc1ccc(Cl)cc1 (stereo not given)	i
